We go through 33 compounds from publication PMC5540273 (PLoS ONE, 2017).
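Also: KINOMEscan kinase panel screen.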

The subject of the assay is TLK1. As to conditions: concentration: 1 μM, replicates: in singlicate; n = 1.
In the case of `O=C(Nc1n[nH]c2nc(-c3nccs3)c(Br)cc12)C1CCCC1` [SB-742609], the “%Inh” value is reported as 0%.
As for `CC1=C(C(=O)Nc2cc3cn[nH]c3cc2F)C(c2ccc(C(F)(F)F)cc2)CC(=O)N1` (stereo not drawn) [GSK429286], the figure is 10%.
Regarding `Cl.O=C(Nc1cccc(-c2nn3ncccc3c2-c2ccnc(Nc3cccnc3)n2)c1)c1c(F)cccc1F` [GSK312879], the “%Inh” value is on record as 0%.
As for `Cc1ccc(NC(=O)Nc2cccc(Cl)c2)cc1-c1ccc(C(=O)Nc2ccncc2)cc1` [GSK1398468], the figure is 0%.
As for `CC(=O)Nc1nc2cnc(Nc3cc(NC(=O)c4cccc(CCC#N)c4)ccc3C)nc2s1`, the figure is 0%.
As for `COc1cccc(NC(=O)NC2CCN(c3ccnc(Nc4ccc(F)cc4)n3)C2)c1` (stereo not drawn) [GSK1379721], the figure is 6%; as for `CS(=O)(=O)c1ccc(-c2nc3n(c2-c2ccncc2)CCC3)cc1` [SKF-105942], 0%.
Turning to `CCCc1ccc(S(=O)(=O)NC2CCN(c3ccnc(Nc4ccc(F)cc4)n3)C2)cc1` (stereo not drawn) [GSK1379715], the “%Inh” value stood at 0%.
To `O=S(=O)(c1ccc(-c2ccnc3[nH]ccc23)cc1)N1CCCC1` [GSK846226] belongs 24%.
To `Cc1ccc(NC(=O)Nc2cc(C(C)(C)C)nn2-c2ccccc2)cc1` [GSK1014915] belongs 2%; to `CN(C)CCN(C)C(=O)c1cc(-c2ccncc2)c(-c2ccc(Cl)c(O)c2)o1.Cl.Cl` [SB-710397], 0%; to `O=C(O)COc1ncnc2cc(-c3ccc4[nH]ncc4c3)sc12`, 22%.
As for `Cc1cccc(-c2nc(C)cc(Nc3ccncc3)n2)n1` [GSK257997], the figure is 8%.
Regarding `O=C(Nc1n[nH]c2nc(-c3nccs3)c(Br)cc12)C1CC1` [SB-742251], the “%Inh” value was 0%.
To `Nc1nc(-c2nccs2)c(-c2ccnc3ccccc23)s1` [GW693542] belongs 0%; to `CC(C)(C)c1ccc(C(=O)Nc2cn3cc(-c4cccnc4)ccc3n2)cc1`, 46%.
As for `Cn1ccc2ncnc(Oc3ccc(NC(=O)Nc4ccccc4)cc3)c21`, the figure is 2%; as for `Cl.c1ccc(-c2n[nH]cc2-c2ccnc(-c3ccc(CN4CCOCC4)cc3)c2)nc1` [GW776245], 0%.
In the case of `COc1cc2ncn(-c3cc(OCC4CCCO4)c(C(N)=O)s3)c2cc1OC` (stereo not drawn) [GSK204607], the “%Inh” value came to 0%.
To `COc1ccc(C2=C(Nc3cccc(C(=O)O)c3)C(=O)NC2=O)cc1` [SB-390765] belongs 1%.
To `Fc1cc(Cl)ccc1Nc1ccnc2cc(-c3ccc(CN4CCCCC4)o3)ccc12` [GW560116] belongs 0%; to `O=c1cc(N2CCOCC2)nc2n(Cc3cccc(Cl)c3Cl)ccn12` [GSK2286295], 0%.
To `O=C(Nc1ccccc1)Nc1cccc(Oc2ccc3nccn3n2)c1` belongs 17%; to `Nc1ncnc2[nH]c(-c3ccccc3)nc12` [AH5015], 0%.
`Cc1cccc(-c2nc(-c3ccc(S(C)(=O)=O)cc3)sc2-c2ccnc(NCCc3ccccc3)c2)c1`: the “%Inh” value is 6%.
On to `O=C(Nc1n[nH]c2cc(-c3cccc(F)c3F)ccc12)C1CC1` [SB-733894], for which the “%Inh” value was found to be 0%.
To `CN1C(=O)C(Nc2ccc(Cl)c(C(=O)O)c2)=C(c2ccc(Cl)cc2)C1=O` [SB-404290] belongs 0%; to `Cn1cncc1-c1ccc2ncnc(Nc3ccc(OCc4ccccc4)cc3)c2c1` [GW320571], 4%; to `Cn1ccc2ncnc(Oc3cccc(C(=O)Nc4ccccc4)c3)c21`, 5%.
As for `Fc1cc(Cl)ccc1Nc1ccnc2cc(I)ccc12` [GW551191], the figure is 21%.
To `COc1cc2ncnc(Nc3ccc4nc(-c5ccccc5)[nH]c4c3)c2cc1OC.Cl` [GW282450] belongs 0%; to `COc1cccc(-c2cc(-c3c[nH]nc3-c3ccccn3)ccn2)c1` [GW680338], 0%; to `COc1ccc(CNC(=O)NC2CCN(c3ccnc(Nc4cc(OC)c(OC)c(OC)c4)n3)C2)cc1` (stereo not drawn) [GSK1379748], 9%.
